Measurements as given in the supplement of paper PMC11417369.
± gives the standard deviation of the averaged measurements. The full ranking holds about 25,000 sequences; the median of “ln(normalized median fluorescence intensity)” is about 8.6, and the highest 2% start at about 10. This excerpt belongs to a sample that is enriched for the highest values.

test system: PfAP2-EXP AP2 domain (GST-tagged); assay: gcPBM binding intensity (ln(normalized median fluorescence intensity)); higher = stronger DNA binding
Procedure, shortened: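 Alexa488 anti-GST antibody, scanned at 488 nm, detected GST-tagged P. falciparum DNA-binding domains that had been expressed in E. coli and incubated for 1 h on an Agilent 4 × 180k array. The array carried primer-extended double-stranded 36-bp intergenic genomic probes and negative controls. Binding intensity is the highest Masliner-normalised natural-log median intensity across replicate spots of either orientation of each probe.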

Sequence	gcPBM binding intensity (ln)
TATATATATATATACACACACACACCCCAAAGCGTA [CACACA_site64]	10.4 ± 0.15
TTGTAAGAAAAACACACACACACATATATATATATA [CACACA_site795]	10.1 ± 0.23
GCATATATCAAATATCGTACATTTTTTAAATTAAAA [XGTACX_site3994]	8.42 ± 0.47
TATAAATATAAATATACACACATATATATATATATA [CACACA_site1678]	9.99 ± 0.4
TATAAAAATAATATTACACACATGTAAAATGCCCGT [CACACA_site7522]	8.49 ± 0.31
GTTTGGTGGTGTTTTGGTACGTACGGGGGGGTATGT [XGTACX_site1983]	10.6 ± 0.19
CATATGATATTATTTTGTACTTATTACAAATATGAA [XGTACX_site7929]	8.4 ± 0.42
TTTAATCAATGATTTAATGAAAAAAGCAAAAAAAAA [GTGCAC_negctrl_site213]	8.38 ± 0.45
ATATATATATATGTATGTACGTATGTATGTATGAAT [XGTACX_site4857]	9.91 ± 0.29
AACAATTAGAATAACGCATGCATTTATAATATAGAA [TGCATGCA_site595]	9.52 ± 0.071
TTTTTTTTGTGTATTTGTACATAATATATATATATA [XGTACX_site7092]	9.68 ± 0.19
CATACAGACGAACACACACACATATAAATATAAATA [CACACA_site6443]	8.74 ± 0.55
AATAAAAATAAAAGCACACATAAATATATATATATT [CACACA_site1441]	8.66 ± 0.39
AGTTGGATACGAAGATGTACAATAATAATAATTAAG [XGTACX_site3561]	8.9 ± 0.35
TATTTATTGTGATACTACTATTATTTTATGATTAAA [CACACA_negctrl_site284]	8.44 ± 0.42
ATATATATATATATATGTACATATACACATGTGTGC [XGTACX_site168]	10.1 ± 0.33
TACATTTAAAAAAAAACACACATATTTATATTTATA [CACACA_site7236]	8.01 ± 0.49
TACAAGCCCAATTCAAGTACATATATATATATATAT [XGTACX_site5569]	10.2 ± 0.44
TAAATATATATATAAGTGCATTATATATATATATAA	8.58 ± 0.028
ATTTTTTATTGTTATAAAAAAAAAATTAAACAATTA [CACACA_negctrl_site1077]	8.19 ± 0.46
TTTTTTTTTTTTTTTTTTTTACGATATATTTTAAAA [XGTACX_negctrl_site401]	8.03 ± 0.67
TAAAAAATTAATAAAGTGCATAAATATTACAATATT	8.32 ± 0.18
TTTTTTTTTTTTTTTTTTTTCATTCAATTATATTTA [CACACA_negctrl_site712]	8.04 ± 0.33

Sequence	gcPBM binding intensity (ln)
ATATATATATATATATGTACACATATATTTCTTTTC [XGTACX_site3443]	10 ± 0.47
ATTATTTAGAAATGAGCACACAAAAAGAAGAATTTT [CACACA_site7913]	8.65 ± 0.52
ATAAAAATATTATAAGCACACATATATATATATATA [CACACA_site8781]	10.2 ± 0.34
AAACATAAGGGACACACACACATATATATATATATA [CACACA_site5920]	10.3 ± 0.16
TACATATATAAAAAAACACACACATATATATATATA [CACACA_site8315]	10.1 ± 0.46
AACATTATAAGACACACACACACATATATAAATATA [CACACA_site6622]	8.65 ± 0.58
TGCAAATTTAACAAAAAAAAAAAAAAAAAAAAAAAA [GTGCAC_negctrl_site64]	7.88 ± 0.45
GTATGTTTAATTTTAGTGCAATTATAAATATTTTAA [GTGCAC_site9531]	8.62 ± 0.18
AAAATCTAGGTATTTATACACACTAAAATAATATAC [CACACA_site623]	8.52 ± 0.3
AAATAAAAAGGGTGCACACAAAAATATATATATATA [CACACA_site1728]	10.5 ± 0.6
TTATTTTTATATTTCACACACATATACTTTTACATA [CACACA_site4097]	8.8 ± 0.47
TATTCCTTCTACAATTAAATAATTATAATAAATATA [GTGCAC_negctrl_site26]	8.46 ± 0.46
GGATTTATTATATATACACACATACAGATATATATA [CACACA_site5222]	8.48 ± 0.3
ATACATGAATAAATATGTACACATATAAAAACATAT [XGTACX_site2740]	8.68 ± 0.23
ATTTTGTATATATTTTGTACATATTTTGTATATATT [XGTACX_site885]	8.68 ± 0.3
TGCATTTTCCTATTTGCATGCAATTAAAATATAGAA [TGCATGCA_site862]	10.2 ± 0.24
GATAAAATGGATGGATGTACATTATTTCCATATAAT [XGTACX_site7781]	8.55 ± 0.5
TATATATATATAGATGCATGCAATTACATATAACAA [TGCATGCA_site118]	10.2 ± 0.23
TATAAAATAAATAACAAAAAAAATAAAATAAAAATA [TGCATGCA_negctrl_site297]	8.47 ± 0.47
TATACACCCGGACACACACACATATATATATATATA [CACACA_site5030]	10.1 ± 0.54
TATTGCCCTTGACACACACACATATAAATAAATATA [CACACA_site7220]	8.63 ± 0.37
TATATAATACGAATTTGTACATATTAAATAAATTAT [XGTACX_site93]	8.41 ± 0.37
AATATTTTATTTTGGGTGCAAAAGAATATTATTTCA	8.34 ± 0.071

Sequence	gcPBM binding intensity (ln)
AATAAGTTATTATTTTGTACACATAAATAATACGTT [XGTACX_site814]	8.32 ± 0.3
CTTTTTTTTTTATGCACACACAATTATACATTCCTT [CACACA_site3877]	9.08 ± 0.37
AAAAATTTATTTTTAGGTACACAATTGAATTATTTA [XGTACX_site7008]	8.16 ± 0.27
AATTGCATAATATATTCACACATTTTTAAGTGATAC [CACACA_site5679]	8.38 ± 0.35
TATAAATAAAAACACACACACACATATATATATATA [CACACA_site2268]	9.99 ± 0.39
TTATATGGATATACAGTGCATATATACATATAAGTG	8.61 ± 0.26
AAAATATTTATTTTTTGTACACATAAAAACGCACTT [XGTACX_site4132]	8.62 ± 0.11
TGTTGTTACAGATATACACACATATATATATTATAT [CACACA_site5342]	8.55 ± 0.41
AGAATATTTATATGATGTACTTATATATATATATAT [XGTACX_site3021]	9.97 ± 0.47
ATATAAATAATATAAATACACACTAAAAAAAATATA [CACACA_site542]	8.72 ± 0.51
ATATCACATATATATATATATATATATATATATATA [XGTACX_negctrl_site463]	9.95 ± 0.61
TAATTTAAAAATTCCTGTACTCAGTTTTTTCTATTT [XGTACX_site4961]	8.48 ± 0.39
AAAAAAAAAATTAAAACATGCATAAATAAATATATT [TGCATGCA_site866]	8.73 ± 0.37
ATATTGTTATATGTTTGTACATATTTTTTATATTTT [XGTACX_site6834]	8.93 ± 0.91
ATATATATATATATATGTACACATTAATGTTTTTTT [XGTACX_site167]	10.4 ± 0.24
CAAGTAGATATTATACGTACATATATATATATATAT [XGTACX_site8349]	10.2 ± 0.32
TGATGAAAATTTTTCTGTACAAAAAGTATGAAGGTA [XGTACX_site8901]	8.88 ± 0.38
ATATATATATATTCCACACACACACTAATAAAAAAA [CACACA_site9214]	9.94 ± 0.16
ATATATAATATAATATGTACATATAATCAATCCTGT [XGTACX_site8694]	8.48 ± 0.28
ATATATATTATGTGTGTGCACTTTTGTTATTATTAT	9 ± 0.33
ATAAAAAAAAATATATGTACATATATAAATTGATAT [XGTACX_site7409]	8.73 ± 0.42
ATAAAAAATTTAAGTATTTTTTACAAACCTATAAAT [GTGCAC_negctrl_site51]	8.18 ± 0.38
ATATTTTATATAATAGTGCAAATAATATTAAATAAT	8.66 ± 0.21

Sequence	gcPBM binding intensity (ln)
AAAGGATATAGACACACACACACATATATATATATA [CACACA_site2200]	10.2 ± 0.14
GTTTATATTTAATTTTTTTGTTTTTTTGTGTAATTC [XGTACX_negctrl_site194]	8.53 ± 0.47
AAAATAAAAATAACAACACACATATACTATAATATT [CACACA_site2769]	8.7 ± 0.46
ATATGTGTTAAAAATGCACACAAAAAAATATACATA [CACACA_site7988]	8.69 ± 0.49
TTCTGTCAATATGCTTGTACGAAATATTTCGTAATT [XGTACX_site3182]	8.87 ± 0.4
TATATATATATATGTACACACATATATACCTTTCAT [CACACA_site2679]	10.1 ± 0.27
AAAAAAAAAAAAAATATATATATATATATATATATA [CACACA_negctrl_site540]	10.2 ± 0.2
CACAGACACCCATACACACACATACCCATATATATA [CACACA_site5023]	8.79 ± 0.32
AAGTATTTTTTTACATGTACATATATATATATATAT [XGTACX_site5065]	10.2 ± 0.26
GAAGACAATTATATGTGTACATATATATACATATAT [XGTACX_site4630]	8.44 ± 0.25
AAGGTTTTGGGTTTTAATTAATTTAATATGATTATA [XGTACX_negctrl_site147]	8.46 ± 0.59
AATATTATATATATGGGTACTAATTCCTTTAATTTC [XGTACX_site102]	8.15 ± 0.3
TCCACACAATTTATAACATGCAAAAAGGCAATAATA [TGCATGCA_site773]	8.69 ± 0.42
ATTTGTTCATTTGGTTGTACATAATTTATTTTTATA [XGTACX_site785]	8.75 ± 0.33
GTTAATATTTTTGGGGGTACTTAAAAAAAAAAAAAA [XGTACX_site1477]	9.35 ± 0.26
TTCTTTTTAATTAATACACACACACCCATATATATA [CACACA_site8719]	8.83 ± 0.42
TTTTCATTCAATTATATTTATATATATATATATATA [GTGCAC_negctrl_site538]	10.2 ± 0.44
TATTTTAACTTCTCATGTACATATATTATGTCTATA [XGTACX_site249]	9.01 ± 0.39
TATATACATTTATGTACACACACATATATGTATATT [CACACA_site8971]	8.59 ± 0.34
TAACAAAACATAGATTGTACATATTATAAATGTATA [XGTACX_site1543]	8.46 ± 0.38
TCAATAAATATACATACATGCATACATACATACATA [TGCATGCA_site197]	8.72 ± 0.47
